From PubChem BioAssay (NCATS)
Records with an inconclusive call do not appear. Calls of active or inactive are those of the source. Calls follow the shape of the dose curve; as a rule, active = well fitted inhibition curve with a large enough effect; inconclusive = small, poorly fitted or top-dose-only effect; inactive = flat fitted curve, though single readings scatter.

Tests used:
CRL-7250 = normal cell line; experiment: Cytotoxic Profiling of Annotated Libraries Using Quantitative High-Throughput Screening (AID 1296008); conditions: Five cell lines viability, CellTiter-Glo ATP luminescence, 48-72 h; max response: active compounds read low; as to max response: % is scaled to controls: 0 for no effect and ±100 for the full control effect
How it was run: (§1)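 Compounds were pin-transferred onto cells and incubated 48 or 72 hr at 37 degree Celsius, 95% humidity. CellTiter-Glo was added, plates sat 10 min at room temperature, then ATP-coupled luminescence was imaged as the viability read-out.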

HaCat [1] = experiment: as above; conditions: Five cell lines viability, CellTiter-Glo ATP luminescence, 48-72 h; max response: active compounds read low
How it was run: as §1

KB-3-1 = experiment: as above; conditions: Five cell lines viability, CellTiter-Glo ATP luminescence, 48-72 h; max response: active compounds read low
How it was run: as §1

NIH3T3 = experiment: as above; conditions: Five cell lines viability, CellTiter-Glo ATP luminescence, 48-72 h; max response: active compounds read low
How it was run: as §1

HACAT [2] = experiment: qHTS assay to identify novel small-molecules to repurpose for Merkel cell carcinoma treatment (AID 1296009); conditions: MCC and control cell lines, CellTiter-Glo viability, 72 h; at 44.8 µM (top of the series) unless noted
How it was run: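 Luminescence from CellTiter-Glo, read 10 min after addition at room temperature, reported viability following a 72 hr, 37 degree celsius treatment with NPC or MIPE compounds in titration; values normalized to plate controls.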

Measured: max response
Also: nearly all actives have a fitted effect of over 60% in size.

O=c1cc(OCc2ccc(F)cc2)ccn1-c1ccc(OCCN2CCCC2)cc1
inactive: CRL-7250 -11.7% | HaCat [1] | KB-3-1 -29.6% | NIH3T3 -16.9% | HACAT [2]

O=C(NCc1ccc(OC(F)(F)F)cc1)C1c2c(F)cccc2C(=O)N1CCc1ccccn1 (stereo not given)
inactive: CRL-7250 -3.88% | HaCat [1] | KB-3-1 4.96% | NIH3T3 -2.89% | HACAT [2]

Cc1nc2cc(C(=O)NCc3ccccn3)nn2c(C)c1Cc1cccc(Cl)c1
inactive: CRL-7250 | HaCat [1] | KB-3-1 -9.98% | NIH3T3 3.03% | HACAT [2]

CCN(Cc1ccccc1)C(=O)Cn1c(=O)n(C)c2cnc(-c3ccccc3)nc21
inactive: CRL-7250 -1.74% | HaCat [1] | KB-3-1 | NIH3T3 | HACAT [2]

CC(C)[C@@H](c1ccc(C(F)(F)F)cc1CN(Cc1cc(C(F)(F)F)cc(C(F)(F)F)c1)c1nnn(C)n1)N1CCC(C(=O)O)CC1
inactive: CRL-7250 -8.05% | HaCat [1] | KB-3-1 -11.9% | NIH3T3 4.8% | HACAT [2]

CNCCCC1(c2ccccc2)OC(C)(C)c2ccccc21 (stereo not given)
inactive: CRL-7250 3.46% | HaCat [1] | KB-3-1 -1.28% | NIH3T3 | HACAT [2]

O=C(Nc1cc(C(F)(F)F)ccc1N1CCCCC1)c1ccncc1
inactive: CRL-7250 -7.1% | HaCat [1] | KB-3-1 -6.53% | NIH3T3 1.75% | HACAT [2]

Cc1cc(NC(=O)NCCN2CCC(O)(Cc3ccccc3)CC2)c2ccccc2n1
inactive: CRL-7250 2.34% | HaCat [1] | KB-3-1 -1.93% | NIH3T3 | HACAT [2]

CC(=O)O[C@@H]1CC2C(C)(C)C(=O)C=C[C@]2(C)C2CC[C@@]3(C)[C@H](c4ccoc4)OC(=O)[C@H]4O[C@]43[C@@]21C (stereo not given in full)
inactive: CRL-7250 | HaCat [1] | KB-3-1 | NIH3T3 -4.81% | HACAT [2] inactive [at 17.4 µM]
